From PubChem BioAssay (Tox21) come the findings set out here.

Unmarked numbers belong to inactive results. Records with an inconclusive call do not appear. Active and inactive are the calls of the source. Calls come from the whole dose curve; as a rule, active = well fitted curve in the direction sought with a large enough effect in the repeat runs; inconclusive = weak or mixed curves; inactive = no such curve, though single readings can be large; an effect the other way counts as inactive or inconclusive.

Test [1] is described as follows: A CellTox Green Cytotoxicity Assay to monitor cytotoxicity in HEK293 cells - 32 hour (AID 1224881). Note: nearly all actives have a fitted effect of over 40% in size. An outline of the steps:
(§1)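 Homogeneous no-lysis format: HEK293 cell suspension mixed with CellTox Green reagent, seeded, incubated 5 h at 37 C/5% CO2, then dosed by pintool with compound in DMSO.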

Test [2] in a line: A CellTox Green Cytotoxicity Assay to monitor cytotoxicity in HepG2 cells - 0 hour (AID 1224882). Note: nearly all actives have a fitted effect of over 35% in size. An outline of the steps: (§2)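 Fluorescent DNA-binding dye, 600 HepG2 cells/well, 5 h preincubation then compound in DMSO; same plates read at 0–40 h, 37 C.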
Test [3] in a line: A CellTox Green Cytotoxicity Assay to monitor cytotoxicity in HepG2 cells - 32 hour (AID 1224883). Note: nearly all actives have a fitted effect of over 50% in size. Note: potency is the fitted concentration of half-maximal effect. An outline of the steps:
as §2

A short description of test [4]: A CellTox Green Cytotoxicity Assay to monitor cytotoxicity in HEK293 cells - 8 hour (AID 1224884). Note: nearly all actives have a fitted effect of over 35% in size. An outline of the steps: as §1
A short description of test [5]: qHTS RealTime-Glo MT Cell Viability Assay in HepG2 cells - 16 hour (AID 1224885). Note: nearly all actives have a fitted effect of over 50% in size. An outline of the steps: (§3)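 HepG2 cells (600/well) were dispensed with RealTime-Glo reagents, incubated 5 h at 37 °C, then treated with compounds in DMSO for up to 40 h. Nonlytic NanoLuc luminescence reflecting viable cells was read at each stated time point.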
Test [6] in a line: qHTS RealTime-Glo MT Cell Viability Assay in HEK293 cells - 24 hour (AID 1224886). Note: top concentration of the series differs between compounds; nearly all actives have a fitted effect of over 50% in size. An outline of the steps: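 HEK293 cells seeded with NanoLuc/prosubstrate reagent, rested 5 h at 37 C, then dosed and kept at 37 C up to 40 h. Nonlytic real-time luminescence from viable cells read at 0, 8, 16, 24, 32 and 40 h.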
A general note: In qHTS, concentration-response curves come from the screen itself.

A short description of test [7]: qHTS RealTime-Glo MT Cell Viability Assay in HEK293 cells - 8 hour (AID 1224887). Note: top concentration of the series differs between compounds; nearly all actives have a fitted effect of over 50% in size. An outline of the steps:
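Measured as luminescence from the same continuously cultured HEK293 wells at successive time points (0, 8, 16, 24, 32, 40 h) after compound addition. Reagent present from seeding; dosing at 5 h; incubation 37 C.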

Test [8] in a line: A CellTox Green Cytotoxicity Assay to monitor cytotoxicity in HEK293 cells - 16 hour (AID 1224888). Note: nearly all actives have a fitted effect of over 35% in size. An outline of the steps:
as §1

Test [9] is described as follows: qHTS RealTime-Glo MT Cell Viability Assay in HepG2 cells - 0 hour (AID 1224889). Note: nearly all actives have a fitted effect of over 50% in size. An outline of the steps:
as §3

Test [10] is described as follows: A CellTox Green Cytotoxicity Assay to monitor cytotoxicity in HepG2 cells - 8 hour (AID 1224890). Note: nearly all actives have a fitted effect of over 45% in size. An outline of the steps:
as §2
% is set by controls: 0 for no effect and ±100 for the full control effect.

Turning to `CCN(CC)CCNC(C(=O)OCCC(C)C)c1ccccc1` (stereo not given), the Potency result in test [1], in test [2], in [3], in [4], in test [5] and in test [6] was “inactive” throughout. For the same compound, the Potency result in [7], in [8], in test [9] and in test [10] was “inactive” throughout.

Turning to `C[Si](C)O[Si](C)(C)O[Si](C)(C)O[Si](C)C`, the Potency entry in test [1], in [2], in test [3], in [4], in [5] and in test [6] was “inactive” each time. In addition, the Potency result in test [7], in test [8], in [9] and in test [10] was “inactive” each time.

On to `C=C(C)C(=O)OCCN(C)C`, for which the Potency entry in [1], in test [2], in test [3], in test [4], in test [5] and in [6] was “inactive” in each case. Also, the Potency result in [7], in test [8], in test [9] and in [10] was “inactive” each time.

Regarding `Cc1ccc(O)c([C@H](CCN(C(C)C)C(C)C)c2ccccc2)c1`, the Potency result in test [1], in test [2], in test [4], in test [5], in [6] and in [7] was “inactive” each time. Moreover, the Potency entry in [8], in [9] and in test [10] was “inactive” throughout. The Potency in test [3] was 21.3 µM (active).

Take `O=C(CCN1CCN2CCCC2C1)N1c2ccccc2Sc2ccc(Cl)cc21` (stereo not given): the cytotoxicity increase in test [1] is 1.45% [at 15.8 µM]; in [3], 16.3% [at 15.8 µM]; in [4], -4.39% [at 15.8 µM]; in test [10], 7.39% [at 15.8 µM]. Further, the cytotoxicity in test [2] was 0.972% [at 15.8 µM]. Besides, in [5], the activity change, negative = cytotoxic is -5.42% [at 15.8 µM]. Moreover, the activity change, negative = cytotoxicity in [6] was -17.5% [at 15.8 µM]; in test [7] it was -6.11% [at 15.8 µM]; in test [9], -0.655% [at 15.8 µM]. Besides, the activity change in [8] is 1.83% [at 15.8 µM, active compounds read high].

Take `CCCCCCCCCO`: the Potency entry in [1], in [2], in test [3], in test [4], in test [5] and in [6] was “inactive” each time. Further, the Potency result in test [7], in test [8], in test [9] and in test [10] was “inactive” each time.

On to `CCOC(=S)SSC(=S)OCC`, for which the Potency result in test [1], in test [2], in test [3], in test [4], in test [5] and in [6] was “inactive” throughout. The Potency entry in [7], in [8], in test [9] and in test [10] was “inactive” in each case.

On to `NCc1ccccc1`, for which the Potency result in [1], in test [2], in test [3], in [4], in test [5] and in [6] was “inactive” each time. Moreover, the Potency entry in test [7], in test [8], in [9] and in test [10] was “inactive” in each case.

For the compound `CC(=O)c1ccc2c(c1)[C@H](NC(=O)c1ccc(F)cc1)[C@@H](O)C(C)(C)O2`, the Potency entry in test [1], in [2], in test [3], in test [4], in test [5] and in test [6] was “inactive” each time. Further, the Potency entry in [7], in [8], in test [9] and in test [10] was “inactive” in each case.

With `CCOc1cc(OCC)c(C(=O)CCC(=O)O)cc1OCC`, the Potency entry in [1], in test [2], in test [3], in test [4], in test [5] and in [6] was “inactive” throughout. Moreover, the Potency entry in test [7], in test [8], in [9] and in [10] was “inactive” throughout.

Consider `OCCC1CCCCN1` (stereo not given), for which the Potency entry in [1], in [2], in test [3], in test [4], in test [5] and in test [6] was “inactive” throughout. The Potency result in test [7], in test [8], in [9] and in test [10] was “inactive” in each case.

Take `NC(=S)N/N=C/c1cccnc1`: the Potency result in test [1], in test [2], in test [3], in test [4], in test [5] and in test [6] was “inactive” throughout. Besides, the Potency entry in [7], in [8], in test [9] and in test [10] was “inactive” throughout.

Take `COc1ccc2[nH]c(S(=O)Cc3ncc(C)c(OC)c3C)nc2n1` (stereo not given): the Potency entry in [1], in [2], in test [3], in test [4], in [5] and in [6] was “inactive” each time. Moreover, the Potency result in test [7], in test [8], in test [9] and in test [10] was “inactive” throughout.

With `CCN(CC)CCc1nc(-c2ccccc2)no1`, the Potency result in [1], in test [2], in [3], in [4], in test [5] and in [6] was “inactive” in each case. Also, the Potency entry in test [7], in test [8], in test [9] and in [10] was “inactive” each time.

In the case of `Cc1ccccn1`, the Potency result in test [1], in [2], in test [3], in test [4], in [5] and in [6] was “inactive” in each case. Further, the Potency entry in test [7], in [8], in test [9] and in test [10] was “inactive” in each case.

For the compound `Cn1c(NCCN(CCO)CCCc2ccc([N+](=O)[O-])cc2)cc(=O)n(C)c1=O`, the Potency entry in test [1], in test [2], in test [3], in [4], in test [5] and in test [6] was “inactive” in each case. The Potency result in test [7], in test [8], in test [9] and in test [10] was “inactive” in each case.

Consider `CCCCCCCCCCCCCCCC(=O)OC/C=C(C)/C=C/C=C(C)/C=C/C1=C(C)CCCC1(C)C`, for which the Potency result in test [1], in [2], in [3], in [4], in [5] and in test [6] was “inactive” in each case. For the same compound, the Potency result in test [7], in test [8], in [9] and in test [10] was “inactive” in each case.

Regarding `FC(F)(F)C(F)(F)C(F)(F)C(F)(F)C(F)(F)C(F)(F)CCI`, the Potency entry in [1], in test [2], in test [3], in test [4], in test [5] and in [6] was “inactive” in each case. In addition, the Potency result in [7], in test [8], in test [9] and in test [10] was “inactive” throughout.

Take `C=Cc1c(C)c2cc3[nH]c(cc4nc(cc5nc(cc1[nH]2)C(C)=C5CCC(=O)O)C(CCC(=O)O)=C4C)c(C)c3C=C`: the Potency result in [1], in test [2], in test [3], in [4], in test [5] and in test [6] was “inactive” each time. The Potency result in [7], in test [8], in [9] and in [10] was “inactive” throughout.

Consider `N#CCCNCCC#N`, for which the Potency entry in test [1], in test [2], in test [3], in test [4], in test [5] and in [6] was “inactive” each time. Besides, the Potency result in test [7], in [8], in test [9] and in test [10] was “inactive” throughout.

With `O=C(c1ccccc1)c1ccc2n1CCC2C(=O)O` (stereo not given), the Potency entry in [1], in test [2], in test [3], in [4], in test [5] and in test [6] was “inactive” each time. Further, the Potency entry in test [7], in test [8], in [9] and in test [10] was “inactive” each time.

For `CC(C)=CCCC(C)CC=O` (stereo not given), the Potency result in test [1], in [2], in test [3], in [4], in test [5] and in test [6] was “inactive” throughout. Further, the Potency result in test [7], in test [8], in test [9] and in test [10] was “inactive” each time.
